Bioassay records deposited in PubChem BioAssay by National Center for Advancing Translational Sciences (NCATS).
This is a sample that favours compounds with a hit; in the whole collection about 3.3% have one here.
IMPase cell inh = membrane-permeable compound that blocks inositol monophosphatase | P97697 | CHO-M1 cells, IP1 accumulation, HTRF TR-FRET ratio | inhibition (IP1 accumulation), % at 46.1 µM | 120,000 tested, under 10 active | AID 901; active = well fitted curve in the direction sought with a large enough effect in the signal ratio, not every such curve was filed as active; inconclusive = small, poorly fitted or top-dose-only effect, or a change in a side signal; inactive = no such curve, though single readings can be large or run the other way; the % refers to the signal ratio;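 also: cells stimulated with carbachol in lithium chloride buffer; higher means more IMPase inhibition seen as more IP1 and lower FRET ratio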
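CHO-M1, 2000 cells/well, cultured 16–30 h; cpd up to 46 uM; carbachol (50 uM solution, stimulation buffer w/ 50 mM LiCl, pH 7.4), 30 min 37C; IP-One TR-FRET, 10 min RT; Ex 320/Em 665, 620; Hill-fit AC50.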
ALOX12 inhib = 12-hLO (ALOX12) enzyme inhibition | Potency, µM (doses to about 57.1 µM), hits mostly inhibitors | purified 12-hLO, xylenol orange hydroperoxide absorbance | P18054 | actives 0.12% (n = 150,000); also: nearly all actives have a fitted effect of over 55% in size
Target sequence (P18054 whole entry, looked up): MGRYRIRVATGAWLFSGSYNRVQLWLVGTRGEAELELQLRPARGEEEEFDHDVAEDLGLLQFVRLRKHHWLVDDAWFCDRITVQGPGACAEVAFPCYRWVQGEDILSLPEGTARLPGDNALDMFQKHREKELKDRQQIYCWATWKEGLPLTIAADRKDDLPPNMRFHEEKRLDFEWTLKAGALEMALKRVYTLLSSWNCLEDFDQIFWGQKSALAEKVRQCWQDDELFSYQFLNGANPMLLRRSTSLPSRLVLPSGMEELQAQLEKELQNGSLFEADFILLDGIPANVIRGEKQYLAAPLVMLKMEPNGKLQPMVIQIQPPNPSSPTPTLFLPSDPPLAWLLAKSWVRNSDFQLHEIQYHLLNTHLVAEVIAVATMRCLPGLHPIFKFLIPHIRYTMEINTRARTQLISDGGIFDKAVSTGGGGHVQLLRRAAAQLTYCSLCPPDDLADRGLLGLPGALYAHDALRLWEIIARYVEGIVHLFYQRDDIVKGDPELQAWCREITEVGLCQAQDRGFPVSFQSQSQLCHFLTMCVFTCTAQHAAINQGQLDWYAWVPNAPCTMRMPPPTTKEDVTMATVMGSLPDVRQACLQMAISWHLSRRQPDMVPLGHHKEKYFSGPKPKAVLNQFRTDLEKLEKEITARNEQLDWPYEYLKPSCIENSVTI
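Purified human 12hLO (150 nM final) was preincubated with compounds for 15 min at room temperature in 25 mM Hepes pH 7.0, 0.01% Triton X-100, then reacted with 40 uM arachidonic acid for 30 min. Hydroperoxide was detected with ferrous iron/xylenol orange.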
HTT ATP protect = Huntington cell model cytoprotection by ATP luminescence | PC12 HTT-Q103 induced, cytoprotection, ATP luminescence, 40 h | Potency, µM (top dose mostly 56.4 µM), actives largely listed as activators | actives 0.14% (n = 230,000); also: nearly all actives have a fitted effect of over 45% in size
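Quantitative HTS on tebufenozide-induced (100 nM) PC12 cells expressing HTTQ103 exon 1–GFP; compounds tested as a concentration series; survival measured via cellular ATP.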
HttQ103 aggreg = inhibitors of mutant huntingtin aggregate formation in PC12 cells | AID 1688 | PC12 HttQ103-GFP aggregates, Acumen cytometry, 40 h | actives 1.1% (n = 220,000) | Potency, µM (doses to about 46.1 µM), usual class: inhibitors; also: nearly all actives have a fitted effect of over 60% in size
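Multiplexed with ATP-based cell death, this channel scores GFP aggregates in PC12 cells expressing inducible HTTex1-Q103-GFP. Induction used 100 nM tebufenozide; compounds were tested in concentration series.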
PNC inhibitor = perinucleolar compartment assembly inhibition; PC3M PTB-GFP, PNC prevalence imaging, 16 h; hits give low values; activity change (PNC), negative = inhibition, % at 10 µM; actives 3.1% (n = 140,000); AID 2417;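 active = readout at or below -70, meaning at least 70% loss of cells showing the perinucleolar compartment, a nuclear body marking cancer cells; inconclusive = readout between -30 and a set limit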
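PC3M cells stably expressing PTB-GFP, 750–1000 cells/well, treated 16 h at 37 °C with compound (23 nl of library stock), in duplicate. After paraformaldehyde fixation and Hoechst stain, imaged at 20x; PNC prevalence scored by image analysis.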
NPSR antagonist = blocks cAMP signaling of the human neuropeptide S receptor | Q6W5P4 | CHO-NPSR cells, cAMP TR-FRET, antagonist mode | Potency, µM (highest dose often 38.3 µM), most hits filed as inhibitors | actives 1% (n = 220,000) | AID 1461; also: nearly all actives have a fitted effect of over 50% in size
Hits are given with their value; [ ] = remark or other dose. Unless noted, calls follow the shape of the dose curve; as a rule, active = well fitted curve in the direction sought with a large enough effect; inconclusive = small, poorly fitted or top-dose-only effect, or another doubt; inactive = no such curve, though single readings can be large; an effect the other way counts as inactive or inconclusive.

Results for Cc1ccc(C)c(CN2C(=O)c3ccccc3S(=O)c3ccc(C(=O)N4CCN(c5ccccn5)CC4)cc32)c1 (stereo not drawn) ?
HttQ103 aggreg: inactive; NPSR antagonist: 7.9µM

Results for O=S(=O)(NCCNC/C=C\c1ccc(Br)cc1)c1cccc2cnccc12 ?
IMPase cell inh: inactive; ALOX12 inhib: inactive; HTT ATP protect: inactive[1.9 µM]

Results for CCNc1c(NC(=O)c2cc(OCC)c(OCC)c(OCC)c2)c(=O)oc2ccccc12 ?
IMPase cell inh: inactive

How did COc1ccccc1-c1nnc(SCC(=O)Nc2c(Cl)cccc2Cl)o1 do in these assays?
IMPase cell inh: inconclusive; ALOX12 inhib: inactive; HTT ATP protect: inactive[10 µM]; HttQ103 aggreg: inactive; PNC inhibitor: inactive; NPSR antagonist: inactive

What do the screens show for `Cc1cc(=O)[nH]c(N=N/C(=N/Nc2ccc(O)cc2)c2ccccc2)n1`?
IMPase cell inh: inactive; ALOX12 inhib: inconclusive; HTT ATP protect: inactive[10 µM]; HttQ103 aggreg: 1.58µM; PNC inhibitor: inactive; NPSR antagonist: inactive

Results for CCc1cccc(CC)c1NC(=S)NC(C)c1ccccc1 (stereo not drawn) ?
ALOX12 inhib: inactive; HTT ATP protect: inactive[10 µM]; HttQ103 aggreg: inconclusive; PNC inhibitor: inactive; NPSR antagonist: inactive

What do the screens show for `COC(=O)C(C(=O)OC)[C@@H](NC(=O)OCc1ccccc1)c1ccccc1`?
ALOX12 inhib: inactive; HTT ATP protect: inactive

How did Cc1ccc(OCc2nnc(SCC(=O)Nc3cccc4ccccc34)n2-c2ccccc2)cc1 do in these assays?
IMPase cell inh: inactive; ALOX12 inhib: inactive; HTT ATP protect: inactive[10 µM]; HttQ103 aggreg: inactive; PNC inhibitor: -118.9; NPSR antagonist: inactive

How did COC(=O)c1cc(CSc2nnc(NC3CCCCC3)s2)oc1C do in these assays?
IMPase cell inh: inconclusive; ALOX12 inhib: inactive; HTT ATP protect: inactive; HttQ103 aggreg: 28µM; PNC inhibitor: inconclusive; NPSR antagonist: inactive

What do the screens show for `COCC(=O)N1CCC[C@@]2(CCN(Cc3cc(C(F)(F)F)cc(C(F)(F)F)c3)C2)C1`?
ALOX12 inhib: inactive; HTT ATP protect: inactive

How did COc1cccc([C@H]2Oc3ccc(OC)cc3/C(=N\OC[C@@H](O)[C@@H]3O[C@@H]4OC(C)(C)O[C@@H]4[C@H]3O)[C@@H]2O)c1 do in these assays?
HTT ATP protect: inactive[10 µM]

Results for O=C(OCn1ncc(Cl)c(Cl)c1=O)c1cccc(C(F)(F)F)c1 ?
IMPase cell inh: inactive; ALOX12 inhib: inactive; HTT ATP protect: inactive; HttQ103 aggreg: inactive; PNC inhibitor: inconclusive; NPSR antagonist: inconclusive

Results for C=CCON1C(=O)c2ccccc2C1=O ?
IMPase cell inh: inactive; ALOX12 inhib: inactive; HTT ATP protect: inactive; HttQ103 aggreg: inactive[9.22 µM]; PNC inhibitor: -110.7; NPSR antagonist: inactive

Results for Cc1cccc(Oc2cc([N+](=O)[O-])cc3c2C(=O)Nc2ccccc2O3)c1 ?
ALOX12 inhib: inactive; HttQ103 aggreg: inconclusive; PNC inhibitor: -83; NPSR antagonist: inactive

How did Cc1cc(NC(=O)CCCC(=O)Nc2ccc(F)cc2)no1 do in these assays?
IMPase cell inh: inactive; ALOX12 inhib: inactive; HTT ATP protect: inactive[10 µM]; HttQ103 aggreg: inactive; PNC inhibitor: inactive; NPSR antagonist: inactive

How did COc1cccc(N2CCN(c3ncnc4c3cnn4-c3ccc(C)cc3C)CC2)c1 do in these assays?
IMPase cell inh: inactive; ALOX12 inhib: inactive; HTT ATP protect: inactive; HttQ103 aggreg: 22µM; PNC inhibitor: inactive; NPSR antagonist: 10µM

How did CCn1c(SCC(=O)OC2CCCCC2)nc2ccccc2c1=O do in these assays?
IMPase cell inh: inactive; ALOX12 inhib: inactive; HTT ATP protect: inactive[10 µM]; HttQ103 aggreg: 0.631µM; PNC inhibitor: inactive; NPSR antagonist: inactive

How did Cc1cc(C(=O)CSc2nc3ccc(Cl)cc3[nH]2)c(C)n1CC1CCCO1 (stereo not drawn) do in these assays?
IMPase cell inh: inactive; ALOX12 inhib: inactive; HTT ATP protect: inactive; HttQ103 aggreg: 3.2µM; PNC inhibitor: inactive; NPSR antagonist: inactive

Results for COc1ccc(-c2noc(CCC(N)=O)n2)cc1OC ?
IMPase cell inh: inactive; ALOX12 inhib: inactive; HTT ATP protect: inactive[10 µM]; HttQ103 aggreg: inactive; PNC inhibitor: -113; NPSR antagonist: inactive

What do the screens show for `O=S(=O)(c1ccccc1)n1nc(-c2ccc(Cl)cc2)nc1NCc1ccc(F)cc1`?
IMPase cell inh: inactive

Results for CSc1ncc(-c2ccc(Cl)cc2)[nH]1 ?
HTT ATP protect: inactive[10 µM]; HttQ103 aggreg: inactive[9.22 µM]; NPSR antagonist: inactive

What do the screens show for `Cc1nc2sccn2c(=O)c1CCN1CCC(=C(c2ccc(F)cc2)c2ccc(F)cc2)CC1`?
IMPase cell inh: inactive; ALOX12 inhib: inactive; HTT ATP protect: inactive; HttQ103 aggreg: inactive; PNC inhibitor: -115; NPSR antagonist: inconclusive

What do the screens show for `COc1cc(OC)c(NC2=C(c3ccc(C(F)(F)F)cc3)C(=O)c3ccccc32)cc1Cl`?
IMPase cell inh: inactive

What do the screens show for `CCn1cc(/C=N\NC(=O)Cc2ccc(Cl)cc2)cn1`?
ALOX12 inhib: inactive; HttQ103 aggreg: inactive; PNC inhibitor: -99.4; NPSR antagonist: inactive

What do the screens show for `O=C1c2cccc3c(N4CCCCC4)ccc(c23)C(=O)N1c1ccccn1`?
IMPase cell inh: inactive; ALOX12 inhib: inactive; HTT ATP protect: inactive; HttQ103 aggreg: inconclusive; PNC inhibitor: inactive; NPSR antagonist: inactive

What do the screens show for `Cc1cccc(-c2noc(-c3cc4ccccc4oc3=O)n2)c1`?
IMPase cell inh: inactive; ALOX12 inhib: inactive; HTT ATP protect: inactive; HttQ103 aggreg: inactive; PNC inhibitor: -106.0; NPSR antagonist: inactive

How did CC[n+]1ccccc1/C=C/c1ccc(N(C)C)cc1 do in these assays?
HTT ATP protect: inactive; HttQ103 aggreg: 2.8µM; NPSR antagonist: inactive

Results for CCOc1ccc(C(=O)N/N=C/c2cc([N+](=O)[O-])cs2)cc1 ?
HTT ATP protect: inactive; HttQ103 aggreg: inactive; NPSR antagonist: inactive

How did O=c1[nH]cnc2nc(-c3ccccc3)c(-c3ccccc3)nc12 do in these assays?
IMPase cell inh: inactive; ALOX12 inhib: inactive; HTT ATP protect: inactive[10 µM]; HttQ103 aggreg: 14µM; PNC inhibitor: inactive; NPSR antagonist: inactive

Results for Clc1ccc(/C=N/Nc2nn[nH]n2)cc1 ?
IMPase cell inh: inactive; ALOX12 inhib: inactive; HTT ATP protect: inconclusive; HttQ103 aggreg: inactive; PNC inhibitor: -100.0; NPSR antagonist: inactive
